Screening data (PubChem BioAssay)
Shown are actives, neighbours in structure and some others; about 11% of the full set was active somewhere.
Autophagy mod: alters autophagy in cells. MEF GFP-LC3 puncta imaging; test concentration mostly 10 µM. calls only at 10 µM (by protocol). hit rate 0.98% among 190,000;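 active = percentage of spot-positive cells more than 3 SD above its plate mean, without a fluorescence outlier flag or 80% toxicity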;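 note: spot-positive cell cutoff set from DMSO-treated cells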
Insulin prom inh: TRM-6 insulin promoter activity inhibition; inhibition, % at 2 µM; hit rate 0.9% among 130,000; TRM-6 cells (human fetal islet line), insulin promoter-eGFP reporter, imaging; reporter expression induced with tamoxifen;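 active = inhibition above the mean plus 3 SD, with well images judged a real hit on visual review, cut at about 60% in these data, passing the limit was not always enough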
WT yeast gro inh: growth inhibition of WT yeast, mitochondrial fusion screen. AID 1362. hit rate 2.1% among 190,000. inhibition, % at 10 µM. mitochondrial fusion phenotypic screen, WT strain; in the data active = inhibition above about 58%; tested in S. cerevisiae
Lmaj promast: inhibitors of Leishmania major promastigote growth; Leishmania major promastigotes, resazurin fluorescence viability; inhibition, % at 10 µM; hit rate 9% among 200,000; in the data active = inhibition above about 50%;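 note: promastigotes grown with compound for 44 hours at 28 °C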
Ins promoter up: MIN6 insulin promoter up-regulation; MIN6 insulin promoter-GFP reporter, high-content imaging; active compounds read high; z-score at 5 µM; hit rate 0.3% among 190,000; AID 1625;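 active = z-score above 3 at 5 µM with at least 500 cells counted in the well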
The depositor's hits bear a star; i = inactive; . = no result shown.

SMILES	Autophagy mod	Insulin prom inh	WT yeast gro inh	Lmaj promast	Ins promoter up
COC(=O)c1cc(=O)n(Cc2ccco2)c(=Nc2ccc(F)c(Cl)c2)s1	i	.	26.3	100.0*	-0.19
CCCCn1c(CCC)nc([N+](=O)[O-])c1Sc1ccc(Cl)cn1	i	55.2	16.6	75.4*	.
CCOC(=O)C1CCCN(CC(O)COc2cccc(C)c2)C1 (stereo not drawn)	i	-16.7	-21.5	5.1	0.02
COC(=O)C1=C(C)OC(N)=C(C#N)C1c1cc(OC)c(OCC(N)=O)cc1Cl (stereo not drawn)	i	-10.0	6.6	7.4	0.09
Cc1ccc(NC(=O)CC(=O)c2ccc([N+](=O)[O-])cc2)cc1S(=O)(=O)Nc1cccc(Cl)c1	i	55.6	6.7	51.0*	0.81
O=C(/C=C1\SC(=O)N(CC(=O)Nc2ccc(F)cc2)C1=O)Nc1ccc(Cl)cc1	i	20.0	-0.5	52.5*	0.37
CC(C)c1ccc(/C=C(\c2nc3ccccc3[nH]2)S(=O)(=O)c2ccccc2)cc1	i	35.7	9.1	100.4*	-2.88
CCCOc1ccc(C(=O)CCN2CCCCC2)cc1	i	.	-8.5	89.8*	.
Cc1ccc(C(OC(=O)c2ccco2)C(=O)NCc2cccs2)cc1 (stereo not drawn)	i	-5.6	-2.5	55.9*	0
COc1cc(NC(=S)NC(=O)c2ccccc2F)ccc1NC(=O)c1ccco1	i	13.3	-2.1	-4.9	-0.76
Cc1ccc(N(C(=O)CCC(=O)Nc2cc(C)on2)C(C(=O)NC2CCCC2)c2ccccc2)cc1 (stereo not drawn)	i	.	-10.9	9.8	0.39
O=C(NC(=S)Nc1ncc(Br)cc1Br)c1cncc(Br)c1	i	-125.0	2.8	-9.6	0.54
Cn1c(=O)[nH]c(=O)c2c1nc(Br)n2CC(O)COc1ccc(Cl)cc1 (stereo not drawn)	i	.	-10.8	-2.1	0.29
O=C(c1nc2ccc(Cl)cn2c1CNCC[C@@H]1C[C@@H]2C=C[C@H]1C2)N1CCCCCCC1	i	.	33.8	70.1*	-0.54
CCN(CC)CCNc1cc(C)nc2c1C(=O)C(=O)C=C2N1CCCCC1	i	8.3	14.6	100.7*	.
OC(C#CCCN1CCCCC1)(c1ccccc1)c1ccccc1	.	.	.	.	0.4
Cc1cccc2c(C(=O)N3CCN(C(=O)c4ccco4)CC3)cc(-c3cccc(Br)c3)nc12	i	.	81.3*	29.9	-4.53
COc1cc(CNCCO)ccc1OCC(=O)Nc1ccc(Br)cc1	i	-17.9	-5.5	100.3*	0.14
O=C(CN1CCN(c2ccc(F)cc2)CC1)c1ccc2c(c1)OCO2	i	51.6	-4.1	88.5*	0.48
Cc1cc(Cl)ccc1NC(=S)NCc1ccccc1Cl	i	-23.3	51.2	21.4	0.07
COc1ccc(/C=N/Nc2ncccc2[N+](=O)[O-])c(OC)c1	i	.	2.7	13.1	-0.67
CCc1nnc(NC(=O)c2ccncc2)s1	i	-22.6	-7.0	-4.0	0.69
COC(=O)CSc1nnc(CNS(=O)(=O)c2ccc(Cl)cc2)n1C	i	2.9	5.9	-5.4	-1.15
CN(CCc1ccccn1)c1ncnc2[nH]ncc12	i	75.0*	4.4	3.3	0.16
Cc1ccc(C(=O)NCC(=O)N/N=C/c2cccs2)cc1[N+](=O)[O-]	i	0.0	3.5	9.7	0.6
SMILES	Autophagy mod	Insulin prom inh	WT yeast gro inh	Lmaj promast	Ins promoter up
Cc1cc(C)n(-c2nc3ccccc3c(=O)n2OCC(=O)N(C)C)n1	i	.	-9.7	-7.7	0.62
O=C(Cn1cnc([N+](=O)[O-])n1)NC1CC1	i	-26.7	4.5	-4.9	-0.14
Cc1ccc(/C=N/NC(=O)Cn2nnc(N)n2)o1	.	.	.	.	-0.17
O=C(CCC1CCCCC1=O)c1ccccc1 (stereo not drawn)	i	-66.7	1.9	-1.6	0.17
O=C(NCC(=O)N1CCN(S(=O)(=O)/C=C/c2ccccc2)CC1)c1ccccc1F	i	-20.0	15.9	-1.9	0.16
COc1ccc(/C=C(\C#N)C(=O)NCc2cccs2)cc1OC	i	-24.0	-8.3	8.4	-0.17
CCCCNC(=O)CCC(=O)Nc1ccc2nc(N3CCN(C)CC3)cc(C)c2c1	i	.	6.5	0.8	0.83
O=C(c1ccccc1)c1ccc(N2CCCC2)cc1	i	.	-1.6	34.2	1
COc1ccc(N(CC(=O)Nc2ccc3c(c2)OCO3)S(=O)(=O)c2ccccc2)c(OC)c1	i	27.3	9.3	71.0*	.
Cc1c(C#N)c(N=CN(C)C)c(C(=O)c2ccc(Br)cc2)n1-c1ccccc1	i	8.3	-6.9	100.1*	-0.58
C(=C\c1ccc2ccccc2n1)/c1ccccc1	.	.	.	.	0.94
COc1ccc(-n2cc(C#N)c(=O)n(Cc3ccc(F)cc3)c2=O)cc1	i	.	-21.6	12.6	0.33
Cc1ccc(NCC(=O)N/N=C\c2ccc[nH]2)cc1	.	.	.	.	-0.32
COc1ccc(-c2cc(-c3cc(OC)ccc3O)[nH]n2)cc1	i	-9.6	33.0	91.4*	-0.37
CC(C)Oc1cccc(C(=O)C2CCCN(S(C)(=O)=O)C2)c1 (stereo not drawn)	i	.	-18.3	-3.3	0.51
COc1cccc(NC(=O)CC2COc3ccccc3O2)c1 (stereo not drawn)	i	-48.4	-8.8	56.5*	0.26
Cc1cccc(C)c1OCC(O)CN1CCN(c2ccccc2)CC1 (stereo not drawn)	i	.	7.1	15.3	0
CCNC(=S)N(Cc1cc2cc(C)cc(C)c2[nH]c1=O)C1CCCC1	i	-100.0	-7.2	98.9*	-0.23
CC(C)COc1ccc(CSCCNC(=S)Nc2ccccc2)cc1	i	.	75.6*	71.8*	-2.12
CSc1ccc(/C=C/C(=O)c2ccc(NC(C)=O)cc2)cc1	i	0.0	21.3	57.2*	-0.59
COc1ccc(-c2nnc(SCc3c(C)noc3C)n2N)cc1OC	i	-20.9	16.1	-2.4	0.17
CC(C)=CCN1CCN(Cc2nc(-c3ccccc3)cs2)CC1CCO (stereo not drawn)	i	.	5.0	69.8*	-0.77
COc1ccc(CN2CCN(Cc3csc(C(C)=O)c3)CC2CCO)c(C)c1C (stereo not drawn)	i	-4.8	5.5	86.3*	-0.07
C/C(=N\N1C(=O)c2ccccc2NC1c1ccco1)c1ccccc1O (stereo not drawn)	i	42.1	-4.5	89.6*	-0.33
CC1CCCN(c2ccc(C(=O)Nc3ccc4c(c3)OCO4)cc2[N+](=O)[O-])C1 (stereo not drawn)	i	6.9	32.9	97.3*	0.04
